DAX1 inh-1: inhibitors of human orphan nuclear receptor DAX1 (NR0B1) | P51843 | HEK293 Gal4-DAX1 luciferase reporter, luminescence | inhibition, % at 6.75 µM | actives 0.99% (n = 340,000);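 active means inhibition above the mean over all tested compounds plus 3 SD, cut at about 4.2% in these data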;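 further: inhibition shows as a rise in luminescence from relieved DAX1 repression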
Target sequence (P51843 207-470 limits assumed): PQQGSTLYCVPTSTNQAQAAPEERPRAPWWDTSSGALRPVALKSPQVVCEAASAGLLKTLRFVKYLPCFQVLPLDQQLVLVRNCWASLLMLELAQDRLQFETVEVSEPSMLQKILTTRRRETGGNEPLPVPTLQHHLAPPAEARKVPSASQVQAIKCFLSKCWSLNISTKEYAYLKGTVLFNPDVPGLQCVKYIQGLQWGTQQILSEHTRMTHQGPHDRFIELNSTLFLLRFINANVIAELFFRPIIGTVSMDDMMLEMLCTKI
hgDAF-12 ag: agonists of H. glycines DAF-12 nuclear receptor; HEK293 GAL4-hgDAF12 UAS-luciferase reporter, agonist luminescence; normalized to butyrate control; AID 687014; activation, % at 6.8 µM; actives 1.8% (n = 370,000);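 active means activation above a cutoff set at the mean of all screened compounds plus 3 SD, cut at about 10% in these data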
hcDAF12 agonist: activators of H. contortus DAF-12 nuclear receptor. activation, % at 6.8 µM. actives 1.4% (n = 370,000). HEK293 hcDAF-12 lit1-tk-luc reporter, luminescence; 0% DMSO, 100% Δ7-dafachronic acid. AID 652067;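 active means activation above the mean of all tested compounds plus 3 SD, cut at about 5.5% in these data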
SMARCA2 activ: SMARCA2 function activation, primary screen; activation, % at 9.1 µM; AID 652017; actives 1% (n = 370,000); MG213 cells, MMTV-luciferase reporter, dexamethasone, overnight; in the data active means activation above about 7.8%
ssDAF-12 act: S. stercoralis DAF-12 activation, primary screen; HEK293 ssDAF-12/GRIP1 lit1-tk-luc reporter, luminescence; % of 3 µM dafachronic acid response; activation, % at 6.8 µM; actives 1% (n = 370,000); AID 652126;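 active means activation above the mean over all tested compounds plus 3 SD, cut at about 0.9% in these data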
DAX1 inh-2: blocks DAX1 repression of SF-1 activated StAR promoter. HEK293T StAR-luciferase reporter, SF-1/DAX-1 repression relief. inhibition, % at 6.8 µM. actives 1.1% (n = 370,000). AID 652010;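 active means inhibition above the mean over all tested compounds plus 3 SD, cut at about 3.6% in these data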;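 further: higher inhibition means more luminescence from relief of DAX-1 repression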
Numbers stand for hits; 0 = inactive; - = no result shown. Rows were chosen to be rich in hits. Some 4.8% of all compounds tested hit in one or more screens of this group.

SMILES	DAX1 inh-1	hgDAF-12 ag	hcDAF12 agonist	SMARCA2 activ	ssDAF-12 act	DAX1 inh-2
O=[N+]([O-])c1ccc(N/N=C/c2cccnc2)cc1	0	0	0	0	0	0
Cc1ccc(CNC(=O)CCc2ccc(S(=O)(=O)NC3CCCCC3)cc2)cc1	0	0	5.8	0	0	0
COC(=O)[C@]12C[C@H](CC(=O)N3CCSCC3)C(=O)N(Cc3cccc4ccccc34)C1=C[C@H](C(C)(C)C)O[C@@H]2C	-	0	0	0	0	0
O=C(CC(c1ccc(F)cc1)c1ccco1)Nc1nccs1 (stereo not given)	0	0	0	0	2.1	0
O=C(CSc1ccccc1)Nc1ccc2c(c1)OCO2	0	12.6	0	0	0	0
Cc1ccc(-n2c(SCC(=O)Nc3ccc4c(c3)OCCO4)nnc2-c2ccccn2)cc1	-	0	0	0	0	0
Cc1ccc(/C=N/n2c(C)nnc2C)o1	4.3	0	0	0	0	0
CCCCCCCCN1C(=O)N2Cc3cc(OC)ccc3C2CS1(=O)=O (stereo not given)	-	0	0	0	0	0
Cc1onc(NC(=O)c2ccc(Cl)cc2Cl)c1Br	0	11	0	0	0	0
CCn1c(=O)n(CC(=O)N2CCC(C)CC2)c(=O)c2ccccc21	-	0	0	0	0	0
O=C(Nc1c(F)cc(F)cc1Br)c1cc(S(=O)(=O)N2CCN(c3ccccn3)CC2)ccc1F	4.7	0	0	0	0	0
Cc1cccc(NC(=S)N/N=C/c2c[nH]c3ccccc23)c1	0	14.3	0	0	0	0
C(=N\Nc1nc(-c2ccccc2)cs1)/c1cccs1	0	0	5.8	0	0	0
COc1ccc(C(=O)OCCN2CCN(C3CN(Cc4cn(Cc5cccc(C)c5)nn4)S(=O)(=O)C3)CC2)cc1OC (stereo not given)	-	0	0	0	0	0
CCc1nnc(NC(=O)CCn2cnc3ccccc3c2=O)s1	-	0	0	0	1.0	0
COC(=O)c1ccc2nc(-c3ccccc3)c(Cc3ccccc3C(F)(F)F)n2c1	-	0	0	0	0	0
Cc1cccc(NC(=O)CN2CCN(C(=O)c3ccc(-c4nc5ccccc5s4)o3)CC2)c1C	0	0	0	0	0	4.0
NC(=O)CSc1nc(O)cc(=O)n1-c1ccccc1	0	0	0	0	0	0
CCCC[C@@H]1C(=O)N2N=C(c3ccccc3)c3ccccc3[C@H]2N2N=C(c3ccccc3)c3ccccc3[C@@H]12	-	0	0	0	0	0
COc1cccc2oc3cc(C#CC4(O)CCCCC4)ccc3c(=O)c12	0	0	5.8	0	0	4.0
Cc1cc(C(=O)Nc2cc(C(C)(C)C)on2)c(C)o1	6.3	0	0	0	0	0
COCCNC(=O)c1cc(-c2ccc3c(c2)OCO3)on1	0	0	0	0	0	0
O=C(CNC(=O)c1ccc(Cl)cc1Cl)OCCOc1ccccc1	0	0	0	0	0	3.9
O=C(Nc1ccc2c(c1)OCO2)c1cncc(Br)c1	0	11.3	0	0	0	0
CC1(C)C=Cc2cc3ccc(=O)oc3cc2O1	6.7	0	0	0	0	0
SMILES	DAX1 inh-1	hgDAF-12 ag	hcDAF12 agonist	SMARCA2 activ	ssDAF-12 act	DAX1 inh-2
COCCN1Cc2cccc(C(=O)Nc3ccc(S(=O)(=O)N4CCCCCC4)cc3)c2C1=O	0	0	0	0	1.5	0
O=[N+]([O-])c1ccc(/C=C/c2ccncc2)cc1	0	0	0	7.9	0	0
O=C(Nc1ccccc1N1CCCCC1)c1ncoc1-c1ccc(F)cc1	0	0	0	0	0	0
Cc1ccc(NC(=O)NNC(=O)CCn2nc(C)c([N+](=O)[O-])c2C)cc1C	-	0	0	0	0	0
COc1ccccc1NC(=O)Cc1cccc2ccccc12	0	0	0	0	0	0
COc1cc(NC(=O)c2cnn3c(C)cc(C)nc23)cc(OC)c1OC	-	0	0	-	0	-
Oc1[nH]c2ccccc2c1N=Nc1ccc(F)cc1	0	12	0	0	0	0
Cc1cc(C(=O)CN2C(=O)C3CC=CCC3C2=O)c(C)n1-c1ccccc1 (stereo not given)	0	11	0	0	0	0
CN(C)S(=O)(=O)N1CCCC(C(=O)c2ccc(-c3ccccc3)cc2)C1 (stereo not given)	4.3	0	0	0	0	0
COc1ccc(-c2cc(-c3nnc4sc(Cc5cccs5)nn34)[nH]n2)cc1	-	0	0	0	0	0

High-throughput results deposited in PubChem BioAssay by The Scripps Research Institute Molecular Screening Center.
